In ChEMBL document CHEMBL2218924, “A broad activity screen in support of a chemogenomic map for kinase signalling research and drug discovery” (Biochem J, 2013) one finds residual activity data, which are given here for two molecules.

The target in assay [1] is T1, Serine/threonine-protein kinase TAO2 (Homo sapiens) (UniProt Q9UL54).
T1 sequence (whole entry): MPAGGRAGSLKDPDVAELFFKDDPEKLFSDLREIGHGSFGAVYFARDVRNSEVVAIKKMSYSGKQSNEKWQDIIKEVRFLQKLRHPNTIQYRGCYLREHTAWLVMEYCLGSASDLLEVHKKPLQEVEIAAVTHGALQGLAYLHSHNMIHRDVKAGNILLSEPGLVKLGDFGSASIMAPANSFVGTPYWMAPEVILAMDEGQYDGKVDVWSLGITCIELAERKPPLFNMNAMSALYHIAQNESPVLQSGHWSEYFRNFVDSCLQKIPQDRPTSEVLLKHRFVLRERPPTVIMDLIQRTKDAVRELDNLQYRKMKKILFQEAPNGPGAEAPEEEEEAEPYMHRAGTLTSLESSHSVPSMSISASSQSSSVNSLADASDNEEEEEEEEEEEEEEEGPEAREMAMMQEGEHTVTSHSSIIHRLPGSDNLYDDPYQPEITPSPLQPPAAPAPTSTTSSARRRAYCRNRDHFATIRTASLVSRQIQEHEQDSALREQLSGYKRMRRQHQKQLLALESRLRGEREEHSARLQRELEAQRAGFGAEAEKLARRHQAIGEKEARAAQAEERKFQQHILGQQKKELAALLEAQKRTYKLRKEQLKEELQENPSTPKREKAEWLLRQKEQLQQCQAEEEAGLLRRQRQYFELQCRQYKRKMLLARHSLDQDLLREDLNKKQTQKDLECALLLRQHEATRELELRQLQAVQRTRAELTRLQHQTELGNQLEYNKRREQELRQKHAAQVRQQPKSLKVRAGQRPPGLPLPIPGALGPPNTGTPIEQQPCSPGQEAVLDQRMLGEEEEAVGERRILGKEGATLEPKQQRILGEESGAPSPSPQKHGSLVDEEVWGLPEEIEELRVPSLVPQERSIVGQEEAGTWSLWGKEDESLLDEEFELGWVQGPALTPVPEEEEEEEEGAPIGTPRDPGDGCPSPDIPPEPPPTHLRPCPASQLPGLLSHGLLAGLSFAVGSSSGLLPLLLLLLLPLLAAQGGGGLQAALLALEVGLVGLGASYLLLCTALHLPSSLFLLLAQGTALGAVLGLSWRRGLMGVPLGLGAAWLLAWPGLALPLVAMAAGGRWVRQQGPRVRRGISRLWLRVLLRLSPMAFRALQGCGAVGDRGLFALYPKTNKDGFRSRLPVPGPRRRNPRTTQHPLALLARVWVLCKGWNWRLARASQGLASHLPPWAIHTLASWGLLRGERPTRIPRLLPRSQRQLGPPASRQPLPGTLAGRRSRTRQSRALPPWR
Conditions: at 1 µM.

For assay [2], the target named is T1, Serine/threonine-protein kinase TAO2 (Homo sapiens). As to conditions: at 10 µM.
For assay [3], the target named is T2, Serine/threonine-protein kinase TAO3 (Homo sapiens) (UniProt Q9H2K8).
T2 sequence (whole entry): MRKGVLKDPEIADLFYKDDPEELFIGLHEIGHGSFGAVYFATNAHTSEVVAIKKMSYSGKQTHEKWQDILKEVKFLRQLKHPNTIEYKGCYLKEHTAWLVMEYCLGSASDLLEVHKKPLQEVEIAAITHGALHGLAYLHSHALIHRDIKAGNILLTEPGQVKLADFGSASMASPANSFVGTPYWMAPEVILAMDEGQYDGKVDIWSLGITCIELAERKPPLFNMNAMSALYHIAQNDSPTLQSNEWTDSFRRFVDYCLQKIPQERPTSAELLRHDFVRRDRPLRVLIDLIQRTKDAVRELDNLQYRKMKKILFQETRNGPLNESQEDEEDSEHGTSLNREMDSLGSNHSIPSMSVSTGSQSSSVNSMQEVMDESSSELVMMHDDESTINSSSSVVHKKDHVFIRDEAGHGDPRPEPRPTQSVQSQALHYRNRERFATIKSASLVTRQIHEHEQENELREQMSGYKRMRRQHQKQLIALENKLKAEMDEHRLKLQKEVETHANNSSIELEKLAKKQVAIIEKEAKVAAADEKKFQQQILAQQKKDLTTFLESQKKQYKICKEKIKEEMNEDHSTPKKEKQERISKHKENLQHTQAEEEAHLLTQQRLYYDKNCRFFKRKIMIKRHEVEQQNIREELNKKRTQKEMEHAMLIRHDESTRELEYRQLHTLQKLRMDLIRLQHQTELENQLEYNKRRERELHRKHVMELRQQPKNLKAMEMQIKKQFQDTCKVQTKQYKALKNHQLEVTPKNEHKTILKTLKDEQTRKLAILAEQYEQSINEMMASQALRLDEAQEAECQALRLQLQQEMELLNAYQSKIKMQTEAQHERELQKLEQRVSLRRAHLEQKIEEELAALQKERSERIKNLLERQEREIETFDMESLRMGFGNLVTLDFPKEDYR
Conditions: at 1 µM.

Assay [4] addresses T2, Serine/threonine-protein kinase TAO3 (Homo sapiens). Conditions: at 10 µM.
For assay [5], the target named is T3, Serine/threonine-protein kinase TBK1 (Homo sapiens) (UniProt Q9UHD2).
T3 sequence (whole entry): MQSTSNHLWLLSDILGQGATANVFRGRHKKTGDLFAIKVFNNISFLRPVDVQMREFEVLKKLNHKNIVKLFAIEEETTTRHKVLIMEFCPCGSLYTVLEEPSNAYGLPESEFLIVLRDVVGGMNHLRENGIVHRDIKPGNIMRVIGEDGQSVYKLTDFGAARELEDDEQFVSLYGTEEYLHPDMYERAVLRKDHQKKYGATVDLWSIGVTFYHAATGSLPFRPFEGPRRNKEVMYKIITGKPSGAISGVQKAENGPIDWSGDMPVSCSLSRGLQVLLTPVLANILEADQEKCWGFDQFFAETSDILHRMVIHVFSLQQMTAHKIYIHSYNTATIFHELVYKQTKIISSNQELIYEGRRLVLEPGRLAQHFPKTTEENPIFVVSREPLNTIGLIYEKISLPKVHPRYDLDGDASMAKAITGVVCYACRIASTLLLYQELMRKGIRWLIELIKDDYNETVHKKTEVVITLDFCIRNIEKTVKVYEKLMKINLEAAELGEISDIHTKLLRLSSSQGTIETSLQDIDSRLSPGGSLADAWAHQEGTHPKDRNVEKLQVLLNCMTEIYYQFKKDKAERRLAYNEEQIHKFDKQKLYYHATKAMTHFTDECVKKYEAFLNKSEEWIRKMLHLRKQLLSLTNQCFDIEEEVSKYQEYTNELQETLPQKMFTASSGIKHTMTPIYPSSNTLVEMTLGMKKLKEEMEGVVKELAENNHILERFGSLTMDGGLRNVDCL
As to conditions: at 1 µM.

The target in assay [6] is T3, Serine/threonine-protein kinase TBK1 (Homo sapiens). As to conditions: at 10 µM.
For assay [7], the target named is T4, TGF-beta receptor type-1 (Homo sapiens) (UniProt P36897).
T4 sequence (whole entry): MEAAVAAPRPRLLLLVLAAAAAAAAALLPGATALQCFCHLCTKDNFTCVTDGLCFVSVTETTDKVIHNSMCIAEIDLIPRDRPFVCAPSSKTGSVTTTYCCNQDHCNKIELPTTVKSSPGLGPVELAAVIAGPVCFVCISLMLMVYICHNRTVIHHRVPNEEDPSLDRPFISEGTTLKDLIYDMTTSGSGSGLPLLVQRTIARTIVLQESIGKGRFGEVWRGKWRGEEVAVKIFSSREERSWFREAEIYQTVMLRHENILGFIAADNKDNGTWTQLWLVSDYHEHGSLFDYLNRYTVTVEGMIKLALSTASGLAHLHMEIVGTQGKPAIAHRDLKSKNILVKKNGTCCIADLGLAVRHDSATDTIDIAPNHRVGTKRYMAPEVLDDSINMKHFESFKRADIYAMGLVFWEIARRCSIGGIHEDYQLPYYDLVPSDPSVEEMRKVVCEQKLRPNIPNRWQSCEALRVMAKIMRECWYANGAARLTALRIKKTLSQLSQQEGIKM
Conditions: at 1 µM.

Assay [8] has as its target T4, TGF-beta receptor type-1 (Homo sapiens). Conditions: at 10 µM.
The target of assay [9] is Insulin-like growth factor 1 receptor (Homo sapiens) (UniProt P08069). As to conditions: at 1 µM.
The target is the same in assay [10]. Conditions: at 10 µM.
Assay [11] deals with T5, Inhibitor of nuclear factor kappa-B kinase subunit alpha (Homo sapiens) (UniProt O15111).
T5 sequence (whole entry): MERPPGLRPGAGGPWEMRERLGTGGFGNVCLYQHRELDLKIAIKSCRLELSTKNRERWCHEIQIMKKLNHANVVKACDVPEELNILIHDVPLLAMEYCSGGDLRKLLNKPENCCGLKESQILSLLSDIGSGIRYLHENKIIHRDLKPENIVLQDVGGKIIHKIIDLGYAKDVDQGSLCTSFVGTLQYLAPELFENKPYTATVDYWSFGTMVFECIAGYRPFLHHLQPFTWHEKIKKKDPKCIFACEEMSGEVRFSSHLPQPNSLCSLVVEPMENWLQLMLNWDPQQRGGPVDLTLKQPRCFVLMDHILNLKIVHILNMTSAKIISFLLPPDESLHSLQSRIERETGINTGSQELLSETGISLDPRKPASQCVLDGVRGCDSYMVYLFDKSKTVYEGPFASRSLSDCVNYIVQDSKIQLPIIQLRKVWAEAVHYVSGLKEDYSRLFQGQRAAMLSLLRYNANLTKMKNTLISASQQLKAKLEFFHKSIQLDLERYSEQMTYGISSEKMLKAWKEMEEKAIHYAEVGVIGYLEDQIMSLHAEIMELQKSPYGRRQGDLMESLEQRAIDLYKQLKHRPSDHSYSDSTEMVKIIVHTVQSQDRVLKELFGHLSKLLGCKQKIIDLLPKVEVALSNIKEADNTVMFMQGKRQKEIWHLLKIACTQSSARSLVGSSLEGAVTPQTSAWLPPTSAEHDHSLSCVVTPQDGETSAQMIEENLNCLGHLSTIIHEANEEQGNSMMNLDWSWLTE
Conditions: at 1 µM.

Assay [12] addresses T5, Inhibitor of nuclear factor kappa-B kinase subunit alpha (Homo sapiens). As to conditions: at 10 µM.
Assay [13] addresses T6, Inhibitor of nuclear factor kappa-B kinase subunit beta (Homo sapiens) (UniProt O14920).
T6 sequence (whole entry): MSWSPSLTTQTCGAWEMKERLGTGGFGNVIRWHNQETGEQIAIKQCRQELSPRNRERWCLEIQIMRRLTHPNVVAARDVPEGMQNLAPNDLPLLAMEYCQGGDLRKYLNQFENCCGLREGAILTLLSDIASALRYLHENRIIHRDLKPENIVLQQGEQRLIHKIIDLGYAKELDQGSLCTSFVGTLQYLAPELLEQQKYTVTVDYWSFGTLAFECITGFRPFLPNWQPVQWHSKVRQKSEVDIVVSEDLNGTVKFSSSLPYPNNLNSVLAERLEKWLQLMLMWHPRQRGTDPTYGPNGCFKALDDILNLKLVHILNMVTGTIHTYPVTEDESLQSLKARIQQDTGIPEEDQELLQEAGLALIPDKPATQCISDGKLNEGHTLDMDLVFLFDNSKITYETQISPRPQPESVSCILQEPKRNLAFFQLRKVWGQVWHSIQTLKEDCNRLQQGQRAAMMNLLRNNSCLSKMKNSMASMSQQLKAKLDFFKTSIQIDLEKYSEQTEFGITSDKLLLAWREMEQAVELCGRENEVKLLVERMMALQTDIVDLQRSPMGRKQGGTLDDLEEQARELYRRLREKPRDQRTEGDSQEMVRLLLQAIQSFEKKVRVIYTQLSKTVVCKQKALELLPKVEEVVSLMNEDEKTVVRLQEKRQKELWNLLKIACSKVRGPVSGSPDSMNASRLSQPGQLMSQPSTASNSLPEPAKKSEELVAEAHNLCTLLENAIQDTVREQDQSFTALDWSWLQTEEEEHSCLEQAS
Conditions: at 1 µM.

Assay [14] concerns the target T6, Inhibitor of nuclear factor kappa-B kinase subunit beta (Homo sapiens). Conditions: at 10 µM.
Assay [15] has as its target Insulin receptor (Homo sapiens) (UniProt P06213). As to conditions: at 1 µM.
The target is the same in assay [16]. Conditions: at 10 µM.
Assay [17] has the same target. As to conditions: at 1 µM. This is another data set of the same source.
For assay [18] the target is unchanged. As to conditions: at 10 µM. This is another data set of the same source.
The target of assay [19] is Interleukin-1 receptor-associated kinase 1 (Homo sapiens) (UniProt P51617). Conditions: at 1 µM.
Assay [20] has the same target. As to conditions: at 10 µM.

Insulin receptor (Homo sapiens), sequence (P06213 28-758 limits assumed): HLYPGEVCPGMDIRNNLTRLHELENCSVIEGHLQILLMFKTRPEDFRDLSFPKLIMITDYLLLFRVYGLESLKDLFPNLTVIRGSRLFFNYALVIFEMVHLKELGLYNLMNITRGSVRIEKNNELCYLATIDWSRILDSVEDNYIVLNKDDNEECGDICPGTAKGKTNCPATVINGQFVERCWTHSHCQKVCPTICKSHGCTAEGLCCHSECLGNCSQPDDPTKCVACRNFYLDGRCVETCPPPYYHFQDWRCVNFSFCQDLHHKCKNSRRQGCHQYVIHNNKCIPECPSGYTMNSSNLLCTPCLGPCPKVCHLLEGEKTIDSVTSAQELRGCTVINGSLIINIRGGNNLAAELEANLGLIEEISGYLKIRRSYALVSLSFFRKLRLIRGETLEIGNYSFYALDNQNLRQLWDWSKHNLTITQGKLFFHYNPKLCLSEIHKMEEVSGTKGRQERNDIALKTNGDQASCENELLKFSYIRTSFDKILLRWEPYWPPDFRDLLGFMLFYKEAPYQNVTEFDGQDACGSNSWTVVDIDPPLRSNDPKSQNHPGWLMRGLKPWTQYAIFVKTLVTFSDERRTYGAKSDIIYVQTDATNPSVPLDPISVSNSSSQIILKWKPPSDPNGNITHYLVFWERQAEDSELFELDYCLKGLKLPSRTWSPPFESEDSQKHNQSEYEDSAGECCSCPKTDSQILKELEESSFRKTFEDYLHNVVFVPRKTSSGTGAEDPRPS
Insulin receptor (Homo sapiens), sequence (P06213 763-1382 limits assumed): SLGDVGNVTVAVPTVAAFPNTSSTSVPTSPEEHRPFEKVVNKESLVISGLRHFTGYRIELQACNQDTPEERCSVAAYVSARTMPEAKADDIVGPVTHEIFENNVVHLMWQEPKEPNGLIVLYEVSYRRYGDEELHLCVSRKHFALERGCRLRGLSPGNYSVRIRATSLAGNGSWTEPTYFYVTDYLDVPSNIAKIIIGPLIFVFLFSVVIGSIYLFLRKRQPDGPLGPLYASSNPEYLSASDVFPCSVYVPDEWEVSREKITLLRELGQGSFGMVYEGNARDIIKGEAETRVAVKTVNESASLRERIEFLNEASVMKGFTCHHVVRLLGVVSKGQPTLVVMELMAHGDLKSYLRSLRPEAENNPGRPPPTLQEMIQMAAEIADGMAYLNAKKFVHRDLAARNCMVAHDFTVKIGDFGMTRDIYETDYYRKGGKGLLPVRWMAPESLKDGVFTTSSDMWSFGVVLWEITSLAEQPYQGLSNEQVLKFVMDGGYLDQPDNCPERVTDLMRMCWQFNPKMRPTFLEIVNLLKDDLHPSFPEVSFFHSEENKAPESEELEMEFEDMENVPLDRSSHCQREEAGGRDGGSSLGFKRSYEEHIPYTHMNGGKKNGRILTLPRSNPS
Interleukin-1 receptor-associated kinase 1 (Homo sapiens), sequence (P51617 whole entry, looked up): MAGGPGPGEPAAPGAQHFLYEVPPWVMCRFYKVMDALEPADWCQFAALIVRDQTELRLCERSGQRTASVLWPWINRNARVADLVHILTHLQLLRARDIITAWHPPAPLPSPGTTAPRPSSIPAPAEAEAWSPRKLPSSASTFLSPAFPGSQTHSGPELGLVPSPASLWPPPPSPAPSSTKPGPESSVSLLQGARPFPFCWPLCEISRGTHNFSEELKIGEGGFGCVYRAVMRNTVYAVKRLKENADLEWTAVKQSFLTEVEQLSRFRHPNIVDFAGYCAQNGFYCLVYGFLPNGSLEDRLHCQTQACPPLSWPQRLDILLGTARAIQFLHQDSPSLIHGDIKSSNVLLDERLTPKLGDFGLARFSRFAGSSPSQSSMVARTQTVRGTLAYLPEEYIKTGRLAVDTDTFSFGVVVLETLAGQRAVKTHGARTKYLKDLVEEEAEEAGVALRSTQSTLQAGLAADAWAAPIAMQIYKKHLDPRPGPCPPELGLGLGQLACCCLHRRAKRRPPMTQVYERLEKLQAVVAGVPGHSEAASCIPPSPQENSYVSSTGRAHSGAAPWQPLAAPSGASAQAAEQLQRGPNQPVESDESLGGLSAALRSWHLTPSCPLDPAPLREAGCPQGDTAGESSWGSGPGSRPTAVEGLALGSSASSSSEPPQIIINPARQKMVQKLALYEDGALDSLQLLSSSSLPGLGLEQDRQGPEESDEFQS
Insulin-like growth factor 1 receptor (Homo sapiens), sequence (P08069 31-736 limits assumed): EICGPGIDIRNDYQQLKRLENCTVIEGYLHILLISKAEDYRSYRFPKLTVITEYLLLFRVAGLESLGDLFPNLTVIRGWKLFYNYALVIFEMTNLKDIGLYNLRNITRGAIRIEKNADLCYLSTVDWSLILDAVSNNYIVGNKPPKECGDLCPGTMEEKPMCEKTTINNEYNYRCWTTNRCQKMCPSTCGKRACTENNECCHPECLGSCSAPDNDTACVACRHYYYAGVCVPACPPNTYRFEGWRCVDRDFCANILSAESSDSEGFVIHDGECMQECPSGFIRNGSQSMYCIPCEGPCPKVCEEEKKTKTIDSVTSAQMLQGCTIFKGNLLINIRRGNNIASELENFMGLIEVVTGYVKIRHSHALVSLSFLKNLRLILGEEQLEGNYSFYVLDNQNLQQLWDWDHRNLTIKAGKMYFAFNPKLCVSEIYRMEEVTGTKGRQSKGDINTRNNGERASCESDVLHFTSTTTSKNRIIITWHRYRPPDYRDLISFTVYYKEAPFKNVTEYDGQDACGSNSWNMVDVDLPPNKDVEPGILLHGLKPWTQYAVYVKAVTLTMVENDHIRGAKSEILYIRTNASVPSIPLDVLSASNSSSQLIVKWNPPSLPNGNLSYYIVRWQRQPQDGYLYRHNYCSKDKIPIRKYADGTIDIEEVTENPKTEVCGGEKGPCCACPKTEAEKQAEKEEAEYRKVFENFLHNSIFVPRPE
Insulin-like growth factor 1 receptor (Homo sapiens), sequence (P08069 741-1367 limits assumed): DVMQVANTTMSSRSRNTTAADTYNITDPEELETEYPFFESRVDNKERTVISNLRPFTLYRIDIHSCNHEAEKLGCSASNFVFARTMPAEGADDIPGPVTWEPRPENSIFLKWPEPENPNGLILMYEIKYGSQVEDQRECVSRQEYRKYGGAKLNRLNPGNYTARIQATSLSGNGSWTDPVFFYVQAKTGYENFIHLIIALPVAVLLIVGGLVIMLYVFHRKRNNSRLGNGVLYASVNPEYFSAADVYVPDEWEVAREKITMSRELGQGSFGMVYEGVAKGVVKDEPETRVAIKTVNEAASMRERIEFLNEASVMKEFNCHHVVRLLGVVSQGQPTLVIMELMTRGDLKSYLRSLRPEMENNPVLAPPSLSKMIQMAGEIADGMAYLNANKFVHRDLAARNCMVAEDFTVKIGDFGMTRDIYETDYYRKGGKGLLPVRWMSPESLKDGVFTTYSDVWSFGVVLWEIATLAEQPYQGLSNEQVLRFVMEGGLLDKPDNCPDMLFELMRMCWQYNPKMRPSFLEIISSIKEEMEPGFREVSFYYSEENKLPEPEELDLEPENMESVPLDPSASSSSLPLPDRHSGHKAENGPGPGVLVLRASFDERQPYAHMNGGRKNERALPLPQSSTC

In the case of `COC(=O)[C@@]1(O)C[C@H]2O[C@]1(C)n1c3ccccc3c3c4c(c5c6ccccc6n2c5c31)C(=O)NC4`, the residual activity in assay [1] was 16%; in assay [2] it was 2%; in assay [3] it was 10%; in assay [4] it was 3%; in [5] it was -1%; in [6], 3%. Besides, the residual activity was found to be 49% in assay [7]; 8% in assay [8]; 23% in [9]; 3% in assay [10]; 2% in [11]; 3% in assay [12]. The residual activity was determined as 17% in assay [13]; 3% in [14]; 42% in assay [15]; 20% in [16]; 7% in assay [17]; 0% in assay [18]. The residual activity in [19] turned out to be 1%; in [20] it was 0%.

Turning to `c1cc(-c2cnn3cc(-c4ccc(OCCN5CCCCC5)cc4)cnc23)ccn1`, the residual activity in assay [4] worked out at 82%; in [5] it was 64%; in assay [6], 13%; in assay [7], 78%; in assay [8], 30%; in [12], 86%. For the same molecule, the residual activity is 85% in assay [14], 138% in assay [15], 23% in assay [19] and 2% in assay [20].

By residual activity is commonly meant the signal under treatment as a percentage of the control signal.
